The full data set covers some 8,800 targets. This sample favours those with a hit. About 0.5% of all pairs of compound and target were hits. Values without a mark were called inactive.
compound: CN1CCC(CNc2ccc3ncc(-c4cccc(OC(F)(F)F)c4)n3n2)CC1; test: log2 fold change, soluble protein after heating vs DMSO (PISA); higher = thermal stabilisation; K562 lysate, 10 uM; active = over 0.2 and 3.5 SD of the protein, either way, in both replicates (recomputed)
Outline: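 The values are log-two fold changes in thermal stability compared with solvent controls and come from duplicates. They were obtained by TMTpro 16plex LC-MS/MS, with channel sums equalised, on the supernatant after 21,000xg for 90 min. That supernatant came from crude K562 extract at 1 mg/mL protein treated with 10 μM compound for 30 min, heated for 3 min across 48°C-58°C, pooled and brought to 0.5% NP-40 at 4°C.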

Sequence of UniProt Q9BQ69 (Q9BQ69 whole entry, looked up): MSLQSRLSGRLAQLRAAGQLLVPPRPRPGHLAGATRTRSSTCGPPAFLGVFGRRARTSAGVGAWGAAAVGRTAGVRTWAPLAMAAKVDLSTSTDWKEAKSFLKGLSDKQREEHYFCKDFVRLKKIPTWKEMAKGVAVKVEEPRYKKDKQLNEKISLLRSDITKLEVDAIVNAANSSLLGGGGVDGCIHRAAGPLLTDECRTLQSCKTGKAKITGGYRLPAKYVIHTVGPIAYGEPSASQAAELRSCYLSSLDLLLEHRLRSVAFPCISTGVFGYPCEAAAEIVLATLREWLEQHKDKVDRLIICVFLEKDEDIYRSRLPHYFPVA
Sequence of UniProt Q68D91 (Q68D91 whole entry, looked up): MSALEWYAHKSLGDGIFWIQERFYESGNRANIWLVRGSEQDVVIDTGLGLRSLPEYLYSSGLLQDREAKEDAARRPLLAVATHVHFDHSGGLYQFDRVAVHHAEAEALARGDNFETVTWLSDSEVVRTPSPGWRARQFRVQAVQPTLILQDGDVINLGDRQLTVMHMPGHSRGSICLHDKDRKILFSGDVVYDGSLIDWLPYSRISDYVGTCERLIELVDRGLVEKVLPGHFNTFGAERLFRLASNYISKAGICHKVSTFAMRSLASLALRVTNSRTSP
Sequence of UniProt Q8IW41 (Q8IW41 whole entry, looked up): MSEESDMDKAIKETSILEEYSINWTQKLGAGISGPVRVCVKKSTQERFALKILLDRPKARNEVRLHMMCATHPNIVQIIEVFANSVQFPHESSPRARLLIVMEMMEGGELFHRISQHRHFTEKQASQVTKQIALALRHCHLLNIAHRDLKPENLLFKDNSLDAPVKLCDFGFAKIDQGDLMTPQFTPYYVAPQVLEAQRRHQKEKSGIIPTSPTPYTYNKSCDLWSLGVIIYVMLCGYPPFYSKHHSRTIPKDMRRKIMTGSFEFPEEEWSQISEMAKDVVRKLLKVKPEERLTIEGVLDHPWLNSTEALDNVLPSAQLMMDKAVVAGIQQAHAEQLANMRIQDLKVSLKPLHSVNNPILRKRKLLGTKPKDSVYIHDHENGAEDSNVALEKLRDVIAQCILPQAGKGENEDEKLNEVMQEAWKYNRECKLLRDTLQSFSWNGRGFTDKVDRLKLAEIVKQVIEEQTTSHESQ
Sequence of UniProt O15021 (O15021 whole entry, looked up): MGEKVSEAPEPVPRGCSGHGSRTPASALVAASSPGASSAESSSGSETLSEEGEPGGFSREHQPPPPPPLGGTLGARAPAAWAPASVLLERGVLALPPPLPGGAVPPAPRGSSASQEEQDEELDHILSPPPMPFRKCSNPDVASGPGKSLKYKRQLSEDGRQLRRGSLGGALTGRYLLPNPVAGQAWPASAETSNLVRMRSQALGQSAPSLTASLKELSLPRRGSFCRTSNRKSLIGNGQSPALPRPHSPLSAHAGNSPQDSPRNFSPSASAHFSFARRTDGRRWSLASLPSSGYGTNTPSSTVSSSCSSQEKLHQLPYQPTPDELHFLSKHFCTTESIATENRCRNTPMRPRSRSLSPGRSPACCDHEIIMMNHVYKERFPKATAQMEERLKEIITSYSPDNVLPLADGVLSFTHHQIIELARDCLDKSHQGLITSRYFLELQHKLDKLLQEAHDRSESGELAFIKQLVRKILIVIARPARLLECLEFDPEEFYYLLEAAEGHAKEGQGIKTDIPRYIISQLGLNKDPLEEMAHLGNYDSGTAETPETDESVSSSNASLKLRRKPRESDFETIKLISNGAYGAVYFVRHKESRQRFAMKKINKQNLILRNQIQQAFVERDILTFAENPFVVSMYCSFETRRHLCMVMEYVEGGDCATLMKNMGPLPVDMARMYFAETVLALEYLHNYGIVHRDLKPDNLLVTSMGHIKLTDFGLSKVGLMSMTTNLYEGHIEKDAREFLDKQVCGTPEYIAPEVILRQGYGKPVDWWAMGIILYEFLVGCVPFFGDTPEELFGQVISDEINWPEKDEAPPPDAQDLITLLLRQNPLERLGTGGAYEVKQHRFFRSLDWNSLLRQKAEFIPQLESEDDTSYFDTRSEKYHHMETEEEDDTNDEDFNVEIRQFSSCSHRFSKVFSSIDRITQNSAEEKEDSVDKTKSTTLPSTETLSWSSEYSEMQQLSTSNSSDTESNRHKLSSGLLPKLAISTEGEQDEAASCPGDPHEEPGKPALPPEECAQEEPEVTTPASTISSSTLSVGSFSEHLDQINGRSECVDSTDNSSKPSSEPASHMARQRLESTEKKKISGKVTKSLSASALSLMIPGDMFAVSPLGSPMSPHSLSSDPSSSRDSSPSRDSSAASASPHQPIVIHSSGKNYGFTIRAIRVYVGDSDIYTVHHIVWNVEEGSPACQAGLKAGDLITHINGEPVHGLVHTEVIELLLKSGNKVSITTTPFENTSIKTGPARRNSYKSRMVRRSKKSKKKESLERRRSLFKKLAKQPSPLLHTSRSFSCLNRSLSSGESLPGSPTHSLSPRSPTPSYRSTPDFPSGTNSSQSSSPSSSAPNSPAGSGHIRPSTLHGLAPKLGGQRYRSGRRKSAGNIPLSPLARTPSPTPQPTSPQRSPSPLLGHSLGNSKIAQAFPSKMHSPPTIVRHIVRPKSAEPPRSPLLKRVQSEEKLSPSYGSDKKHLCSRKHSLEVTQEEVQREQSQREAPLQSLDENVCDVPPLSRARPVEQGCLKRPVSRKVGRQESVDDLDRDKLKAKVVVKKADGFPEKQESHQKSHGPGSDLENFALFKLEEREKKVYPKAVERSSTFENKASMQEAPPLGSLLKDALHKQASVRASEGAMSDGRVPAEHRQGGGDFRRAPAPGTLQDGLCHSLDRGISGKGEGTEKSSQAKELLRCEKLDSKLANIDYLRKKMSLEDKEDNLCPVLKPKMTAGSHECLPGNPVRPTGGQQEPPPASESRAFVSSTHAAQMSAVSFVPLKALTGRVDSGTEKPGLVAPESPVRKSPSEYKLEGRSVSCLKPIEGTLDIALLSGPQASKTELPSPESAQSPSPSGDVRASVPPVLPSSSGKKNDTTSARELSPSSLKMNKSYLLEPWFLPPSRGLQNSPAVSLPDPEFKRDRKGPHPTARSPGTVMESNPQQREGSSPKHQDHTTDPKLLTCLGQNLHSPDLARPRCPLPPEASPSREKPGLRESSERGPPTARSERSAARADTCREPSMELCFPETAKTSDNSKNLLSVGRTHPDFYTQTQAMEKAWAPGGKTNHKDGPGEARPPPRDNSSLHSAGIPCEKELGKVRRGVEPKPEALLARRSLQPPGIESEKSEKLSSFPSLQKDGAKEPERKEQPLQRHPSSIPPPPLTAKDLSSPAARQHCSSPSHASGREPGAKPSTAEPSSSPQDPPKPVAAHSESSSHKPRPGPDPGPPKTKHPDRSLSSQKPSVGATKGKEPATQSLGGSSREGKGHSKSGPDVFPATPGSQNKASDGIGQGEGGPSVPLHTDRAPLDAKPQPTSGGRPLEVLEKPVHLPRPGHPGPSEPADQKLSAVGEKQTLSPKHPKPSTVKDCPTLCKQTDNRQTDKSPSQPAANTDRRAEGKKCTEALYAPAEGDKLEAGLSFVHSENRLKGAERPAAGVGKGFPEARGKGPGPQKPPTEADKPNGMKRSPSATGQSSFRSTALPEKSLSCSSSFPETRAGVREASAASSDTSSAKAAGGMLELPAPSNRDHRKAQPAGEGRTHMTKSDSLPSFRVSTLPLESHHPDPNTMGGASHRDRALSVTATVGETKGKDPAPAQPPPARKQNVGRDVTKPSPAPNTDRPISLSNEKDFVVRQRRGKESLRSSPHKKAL
Sequence of UniProt Q99661 (Q99661 whole entry, looked up): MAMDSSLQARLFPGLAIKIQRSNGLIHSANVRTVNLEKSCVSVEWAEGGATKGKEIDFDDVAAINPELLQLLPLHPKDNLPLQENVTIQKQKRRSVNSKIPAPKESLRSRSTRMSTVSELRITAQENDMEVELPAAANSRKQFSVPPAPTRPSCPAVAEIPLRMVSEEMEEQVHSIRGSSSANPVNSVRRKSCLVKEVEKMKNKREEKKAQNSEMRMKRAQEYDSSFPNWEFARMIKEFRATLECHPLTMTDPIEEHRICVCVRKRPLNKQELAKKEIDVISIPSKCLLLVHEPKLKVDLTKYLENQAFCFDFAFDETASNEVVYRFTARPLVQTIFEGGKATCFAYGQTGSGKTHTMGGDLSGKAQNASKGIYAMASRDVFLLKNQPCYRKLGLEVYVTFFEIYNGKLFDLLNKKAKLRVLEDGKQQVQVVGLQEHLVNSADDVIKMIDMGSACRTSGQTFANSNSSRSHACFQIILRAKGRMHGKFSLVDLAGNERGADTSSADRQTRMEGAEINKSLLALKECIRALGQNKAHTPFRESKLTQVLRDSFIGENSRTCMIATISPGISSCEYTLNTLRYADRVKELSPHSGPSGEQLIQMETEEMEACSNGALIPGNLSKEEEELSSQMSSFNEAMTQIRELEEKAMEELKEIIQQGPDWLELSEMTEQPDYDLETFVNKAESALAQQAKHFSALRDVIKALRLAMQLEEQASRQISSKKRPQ
Sequence of UniProt Q9NZB8 (Q9NZB8 whole entry, looked up): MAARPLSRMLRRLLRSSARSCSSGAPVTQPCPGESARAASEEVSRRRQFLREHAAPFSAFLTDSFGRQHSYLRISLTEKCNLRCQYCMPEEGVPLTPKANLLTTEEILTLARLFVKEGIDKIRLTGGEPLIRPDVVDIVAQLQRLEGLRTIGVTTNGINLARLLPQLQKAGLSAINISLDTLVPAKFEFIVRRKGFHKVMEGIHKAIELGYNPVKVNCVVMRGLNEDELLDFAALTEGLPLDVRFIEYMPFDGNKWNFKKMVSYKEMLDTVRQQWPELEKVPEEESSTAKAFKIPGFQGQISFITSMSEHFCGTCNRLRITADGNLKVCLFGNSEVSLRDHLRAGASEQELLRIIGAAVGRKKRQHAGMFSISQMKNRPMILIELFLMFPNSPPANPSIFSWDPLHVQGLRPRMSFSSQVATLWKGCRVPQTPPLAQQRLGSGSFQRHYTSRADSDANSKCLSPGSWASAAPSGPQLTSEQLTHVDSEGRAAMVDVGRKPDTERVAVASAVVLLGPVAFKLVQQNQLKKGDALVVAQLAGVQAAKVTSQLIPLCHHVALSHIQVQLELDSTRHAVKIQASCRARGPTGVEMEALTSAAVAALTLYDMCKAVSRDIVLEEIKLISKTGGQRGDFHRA

| Target | log2 fold change |
| --- | --- |
| MAP1S (UniProt Q66K74) | -0.022 |
| MON2 isoform 5 (UniProt Q7Z3U7) | 0.062 |
| LRPPRC (UniProt P42704) | -0.087 |
| LBR (UniProt Q14739) | -0.22 |
| MAPK14 (UniProt Q16539) | 0.093 |
| MLST8 (UniProt Q9BVC4) | 0.012 |
| MMS19 isoform 8 (UniProt Q96T76) | -0.051 |
| KNL1 (UniProt Q8NG31) | 0 |
| KLC1 isoform 6 (UniProt Q07866) | -0.063 |
| MICU1 isoform 3 (UniProt Q9BPX6) | -0.422 (active) |
| MOCS1 isoform 8 (UniProt Q9NZB8) | -0.013 |
| KLHL36 (UniProt Q8N4N3) | -0.048 |
| MAP2K4 isoform 2 (UniProt P45985) | -0.063 |
| MED17 (UniProt Q9NVC6) | 0.013 |
| MAP2K5 (UniProt Q13163) | -0.029 |
| LRWD1 (UniProt Q9UFC0) | 0.036 |
| MCMBP (UniProt Q9BTE3) | -0.032 |
| MRPL15 (UniProt Q9P015) | 0.174 |
| MAST4 (UniProt O15021) | 0.059 |
| MBLAC2 (UniProt Q68D91) | 0.078 |

| Target | log2 fold change |
| --- | --- |
| KNSTRN (UniProt Q9Y448) | -0.095 |
| MAP4K4 isoform 3 (UniProt O95819) | -0.158 |
| MACROD1 (UniProt Q9BQ69) | -0.014 |
| MAPK9 (UniProt P45984) | -0.15 |
| LRRC40 (UniProt Q9H9A6) | -0.052 |
| MRPL10 isoform 2 (UniProt Q7Z7H8) | -0.032 |
| MICB, A0A140T979 | 0.066 |
| LIG3 (UniProt P49916) | -0.011 |
| MAPKAPK3 (UniProt Q16644) | -0.067 |
| KIF2C (UniProt Q99661) | -0.015 |
| LRCH3 (UniProt Q96II8) | -0.031 |
| LYAR (UniProt Q9NX58) | -0.128 |
| MGST1 (UniProt P10620) | -0.069 |
| KLC4 isoform 3 (UniProt Q9NSK0) | -0.018 |
| MAPKAPK5 (UniProt Q8IW41) | -0.02 |
| MED10 (UniProt Q9BTT4) | -0.059 |
| LPIN1 isoform 7 (UniProt Q14693) | -0.05 |
| KIF21A isoform 5 (UniProt Q7Z4S6) | -0.101 |
| MAP2K1 (UniProt Q02750) | -0.041 |
